# Measured values published in ChEMBL document CHEMBL1201862, “PubChem BioAssay data set” (2004).
# About 3,400 (6.1%) of roughly 56,000 sequences were called active. No stated cut-off is given here; in the data, active = GI50 up to about 1.1 µM and inactive = higher. A selection follows. Entries with a potency or affinity are not part of this list.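 A five-concentration, 48-hour dose response in 96-well plates underlies each endpoint, interpolated linearly between surrounding concentrations. GI50 marks 50% less growth.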
# System: HOP-62
# Experiment: NCI tumour cell line growth inhibition, 48 h
row,Substance,GI50 [µM]
1,"cis-Bis[[(trimethylsilyl)methyl]amino]tetrachloroplatinum(IV), CHEMBL2146191",20.6
2,"[Bis(aminomethyl)diethylsilane]tetrachloroplatinum(IV), CHEMBL2146203",1.7
3,"mu-(1,7-nanodiamine-N,N')bis-(cis-aminedichloroplatimum (II)), CHEMBL2146215",7.64
4,"CISPLATIN, CHEMBL11359",1.82
5,"[Bis(aminomethyl)dimethylsilane]tetrachloroplatinum(IV), CHEMBL2146190",6.61
6,"[Bis(aminomethyl)tetramethylenesilane]tetrachloropaltinum(IV), CHEMBL2146189",6.32
7,"[Bis(aminomethyl)dimethylsilane]dichloroplatinum (II), CHEMBL2146201",35.3
8,"[Bis(aminomethyl)tetramethylenesilane]dichloropaltinum(II), CHEMBL2146205",39.7
9,"[Bis(aminomethyl)ethylmethylsilane]tetrachloroplatinum(IV), CHEMBL2146192",4.91
10,"[Bis(aminomethyl)pentamethylenesilane]tetrachloropaltinum(IV), CHEMBL2146204",1.55
11,"[Bis(aminomethyl)pentamethylenesilane]dichloropaltinum(II), CHEMBL2146202",2.33
